Results: ChEMBL document CHEMBL4513216, “Probing the Open Global Health Chemical Diversity Library for Multistage-Active Starting Points for Next-Generation Antimalarials” (ACS Infect Dis, 2020)
“And” between values parts separate entries of the source, which are not always exact repeats. Equal entries are not always repeated. Hit rate of the full screen: of about 68,000 compounds, about 2,700 (4%) showed an effect of 50% or more. This is one part of a sample in which strong results are shown more often than they occur.

Tested on: Plasmodium berghei
Assay: Screen against P. berghei liver stage (PbLuc), transformed with Luciferase, at 2uM
Assay type: functional, HepG2
Conditions: tested at 2 uM

Row | SMILES | INHIBITION | INHIBITION (2 µM)
1 | CCN1CCc2c(sc3c2C(=O)NC(C=Cc2ccccc2)N3)C1 (stereo not drawn) | -18.77% | –
2 | O=C(NC[C@H]1OC[C@@H](NC(=O)c2ccccc2)[C@@H]1O)c1ccncc1 | 25.94% | –
3 | COc1cc2c(nn1)CCN(Cc1nc(Cc3ccccc3)no1)C2 | 48.93% | –
4 | Cc1cc(CC(=O)N2CCN(CC3CC3)[C@@H]3CS(=O)(=O)C[C@@H]32)ccc1F | -10.66% | –
5 | Cc1ccc2oc(SCC(N)=O)nc2n1 | -30.1% | –
6 | Cc1cc(C)nc(N2CCC(NCCSc3nnnn3C)CC2)n1 | -25.72% | –
7 | O=C(NC[C@H]1OC[C@@H]2CN(Cc3ccco3)CC[C@@H]21)c1cscn1 | 66.46% | –
8 | CC(C)(C)n1nnnc1CN(Cc1ccccc1)Cc1ccc(Cl)cc1 | 8.33% | –
9 | CN(C)c1cc2c(nn1)CCN(C(=O)c1cc3c(s1)CCOC3)C2 | 56.05% | –
10 | CC(C)C(=O)N(C)Cc1nnc2n1CCCCC2 | 21.82% | –
11 | O=C(NC1CCCC1)[C@@H]1C[C@@H]2CCN(Cc3ccoc3)C[C@H]2O1 | 3.18% | –
12 | COc1c(Cl)cc(C(=O)NCCNc2ncccn2)cc1Cl | 21.97% | –
13 | CN(C)CCCNC(=O)c1cnc(Cc2ccc(F)cc2)s1 | -12.27% | –
14 | O=C(CSc1nnc(N2CCNCC2)s1)Nc1ccccc1 | 48.59% | –
15 | Cc1cnn(C2CN(Cc3nc(-c4ccsc4)no3)C2)c1 | 56.02% | –
16 | c1ccc(-c2nc(CN3CCn4c(nnc4C4CC4)C3)cs2)cc1 | 34.39% | –
17 | CN(CCc1ccncc1)CCc1nccs1 | 78.24% | –
18 | Fc1ccc(C2CN(CCc3ccncc3)CCO2)cc1 (stereo not drawn) | 13.26% | –
19 | O=C(NC[C@]1(O)CCN(Cc2ccsc2)C[C@H]1O)c1c[nH]cn1 | 69.45% | –
20 | Cc1ncsc1CN1CCn2c(COc3cccnc3)cnc2C1C (stereo not drawn) | -48.36% | –
21 | Cc1ccccc1C(C(=O)N(C)CCc1cn[nH]c1)N(C)C (stereo not drawn) | -102.03% | –
22 | COc1cccc(CCC2CCCN(C(=O)c3ccccn3)C2)c1 (stereo not drawn) | 26.74% | –
23 | CCO[C@@H]1CO[C@@]2(CCCN(C(=O)c3ccc(OC)c(F)c3)C2)C1 | -8.46% | –
24 | CCOCCN1CCN(Cc2cccc(C(=O)N(C)C)c2)CC1CC (stereo not drawn) | 50.05% | –
25 | C[C@H]1C[C@@H]2CCN(Cc3ccccn3)C[C@H]2O1 | 0.78% | –
26 | Cc1cnc(N2CC3(CCN(Cc4cccnc4)C3)C2)nc1 | 9.53% | –

Row | SMILES | INHIBITION | INHIBITION (2 µM)
27 | COc1ccc(CN(C)Cn2cc(C)n(-c3cc(C)on3)c2=O)cc1 | 14.29% | –
28 | CCc1c(C)nn2c(O)cc(C3CCN(C(=O)c4ccccn4)C3)nc12 (stereo not drawn) | – | -16.2% and -18.64%
29 | Cc1csc([C@@H]2C[C@H]3CN(c4ncc(F)cn4)C[C@H]3O2)n1 | 19.01% | –
30 | O=C(NCCCc1cccs1)N1CCCCC1CCO (stereo not drawn) | 39.97% | –
31 | O=c1c2cc3c(cc2nnn1Cc1ccccc1Cl)OCCO3 | -15.25% | –
32 | Cc1cc(C(=O)N2CCc3ncnc(-c4cnn(C)c4)c3CC2)c(C)o1 | 55.94% | –
33 | CCN(CC)C(CNC(=O)c1cccnc1-n1cncn1)c1ccsc1 (stereo not drawn) | 28.81% | –
34 | CC(=O)N1CC[C@@H]2CN(Cc3ccncc3)S(=O)(=O)[C@@H]2CC1 | -66.17% | –
35 | COc1ccccc1CC(=O)N1CCCC(n2nc(C)nc2C)C1 (stereo not drawn) | 59.23% | –
36 | CC(=O)NC1CCCN(C(=O)NCc2cccnc2N(C)C)C1 (stereo not drawn) | 20.71% | –
37 | c1ccc(Cn2ccnc2CNCC2CCCN2c2cccnn2)cc1 (stereo not drawn) | 11.2% | –
38 | CNc1nc2c(c(C(=O)N3CCCC3)n1)CN(Cc1cc(C)no1)CC2 | 10.63% | –
39 | COc1cc(C)c(C(C)NC(=O)Nc2nnc(C)s2)cc1OC (stereo not drawn) | 39.48% | –
40 | c1cnn(CC2CN(Cc3csc(C4CCCCC4)n3)CCO2)c1 (stereo not drawn) | -43.79% | –
41 | Cn1cc(CN2CC[C@H]3O[C@H](C(=O)NC4CC4)CC[C@H]32)c2ccccc21 | -18.7% | –
42 | O=C(NCC1CC1)[C@H]1C[C@H]2OCC[C@H]2N(Cc2ccsc2)C1 | -12.09% | –
43 | O=C(N1CCCC1)N1CCC2(CC1)C(=O)N(CC1CC1)c1ccccc12 | 31.5% | –
44 | CCC(C(=O)Nc1ccc2nc(C)oc2c1)N1CCCC1=O (stereo not drawn) | 14.06% | –
45 | COCCCC(=O)Nc1[nH]nc(-c2ccncc2)c1C | 1.03% | –
46 | Cn1cc(CN2CCc3ncnc(N4CCOCC4)c3CC2)cn1 | -15.83% | –
47 | Cc1cccc(N2CCN(C(=O)Cc3ccccc3O)C(C)C2)n1 (stereo not drawn) | 10.49% | –
48 | O=C([C@@H]1C[C@@H]2CCN(CCc3ccccc3)C[C@H]2O1)N1CCCC1 | 14.94% | –
49 | O=C(CCc1ccsc1)N1CCC(n2cc(CO)nn2)CC1 | -25.13% | –
50 | CCCc1noc(C2CC(=O)N(Cc3ccccc3)C2)n1 (stereo not drawn) | 39.58% | –
51 | CC(C)CC(=O)N1CC(=O)N(Cc2ccco2)CC(O)C1 (stereo not drawn) | -6.69% | –
52 | CN(C)C1CCCN(C(=O)NCCC(=O)N2CCCCCC2)C1 (stereo not drawn) | -17.01% | –

Row | SMILES | INHIBITION | INHIBITION (2 µM)
53 | CC(C)CN1CCc2[nH]cnc2C12CCN(C(=O)c1ccnn1C)CC2 | 29.19% | –
54 | COc1ccc(C(=O)NS(=O)(=O)c2cncc(Br)c2)cc1 | 53.12% | –
55 | OC(COCc1ccco1)CSc1nnc2ccccn12 (stereo not drawn) | 76.82% | –
56 | CC(NCc1ccncc1)c1cc2c(cc1Br)OCCO2 (stereo not drawn) | 42.7% | –
57 | Cc1n[nH]c2c1C(c1ccc(Cl)cc1)SCC(=O)N2 (stereo not drawn) | 47.85% | –
58 | c1cnc(-c2nc(CN3CCCC(N4CCCC4)C3)cs2)nc1 (stereo not drawn) | -44.96% | –
59 | Cc1ccsc1CN1C[C@@H]2CN(Cc3cccnc3)CCO[C@@H]2C1 | 4.26% | –
60 | Cc1ccc(C2CSCCN2CCS(C)(=O)=O)cc1 (stereo not drawn) | 38.67% | –
61 | CN(C)CCN1C2(CCN(Cc3nccs3)C2)c2ccccc2S1(=O)=O (stereo not drawn) | 31.25% | –
62 | CS(=O)(=O)c1cccc(C(=O)NCCCN2CCc3ccccc3C2)c1 | 5.59% | –
63 | CC(Cn1cccn1)NCC(=O)NC1(C#N)CCCCC1 (stereo not drawn) | 51.14% | –
64 | Cn1cnnc1C1CCCN(C(=O)c2cc(Cl)c3c(c2)OCO3)C1 (stereo not drawn) | 3.9% | –
65 | CC(C)CN1CCC(c2nnc(CN3CCCC3)n2C2CC2)CC1 | 8.03% | –
66 | Cc1noc(C(C)C)c1C(=O)NCc1cccc(N(C)C)c1 | -57.97% | –
67 | Cc1cc(N(C)C)nc(N2CCn3c(C)nnc3C2)n1 | 29.13% | –
68 | Cc1ccc(-c2cc(CN3CCCC(Cn4cncn4)C3)on2)cc1 (stereo not drawn) | -23.18% | –
69 | CCC(CC)c1nnc(NC(=O)N2CCCC(NC(C)=O)C2)s1 (stereo not drawn) | 56.49% | –
70 | Cc1nnc([C@H]2C[C@H]3OCC[C@H]3N(S(=O)(=O)C3CC3)C2)o1 | 50.32% | –
71 | CC(C)(C)NC(=O)C1(Cc2ccccc2-c2ccncc2)CCOCC1 | 16.55% | –
72 | CC1=Nc2c(c(O)nn2C2CCOCC2)C(c2cccnc2)S1 (stereo not drawn) | 18.76% | –
73 | OCC1(Cc2ccc(F)cc2F)CCCN(Cc2ccncc2)C1 (stereo not drawn) | 61.48% | –
74 | CCc1cn[nH]c1C1CCCN(C(=O)c2ncoc2C(C)C)C1 (stereo not drawn) | 27.85% | –
75 | Cc1cc(C)n(CCCC(=O)N2CCc3ncc(Cl)cc3C2)n1 | 51.99% | –
76 | CSc1ccsc1C(=O)NC(C)c1ccc2c(c1)CCC(=O)N2 (stereo not drawn) | 0.48% | –
77 | O=C1CCCN1CCCNCc1cc(O)c2cccc(Cl)c2n1 | -15.85% | –
78 | CC(NC(=O)NCCCn1cccn1)c1cccnc1 (stereo not drawn) | -8.05% | –

Row | SMILES | INHIBITION | INHIBITION (2 µM)
79 | CCn1cc(S(=O)(=O)N2CCC(C3CCCCN(C)C3=O)CC2)c(C)n1 (stereo not drawn) | -12.21% | –
80 | CCN1CCN(CC(C)(O)c2cccc(C(F)(F)F)c2)CC1 (stereo not drawn) | 69.41% | –
81 | CCOCCN1CCN(Cc2cccc(C(=O)N(C)C)c2)CC1 | 10.62% | –
82 | CN1CCCC(c2cccc(-c3cccc(F)c3)n2)C1 (stereo not drawn) | 13.88% | –
83 | COCCN(Cc1nccs1)C(=O)c1cc(-c2ccc(C)o2)n[nH]1 | 52.98% | –
84 | CC(C)c1nccn1CCCNC(=O)c1ccc(-c2cncnc2)nc1 | 27.84% | –
85 | CNC(=O)COC1COC2(CCN(Cc3cccnc3)CC2)C1 (stereo not drawn) | 28.88% | –
86 | CC1CCN(Cc2c(C(C)C)[nH]c3ncccc23)CC1 | -9.61% | –
87 | Cc1nc(CN2CCc3cc(C(=O)O)c(N(C)C)nc3CC2)cs1 | 63.04% | –
88 | Cn1nc2c(cc1=O)CN(Cc1nnc(-c3ccco3)o1)CC2 | -32.49% | –
89 | CC(C)(C)c1cnc(CN2CCCC2Cn2cccn2)o1 (stereo not drawn) | -50.72% | –
90 | CN1C(=O)CCC12CCN(S(=O)(=O)c1ccccc1)CC2 | 46.32% | –
91 | O=C(Cc1ccc(O)c(Cl)c1)N1CCN(CC2CC2)[C@@H]2CS(=O)(=O)C[C@@H]21 | -3.88% | –
92 | CCC(C)NC(=O)c1nnn(-c2cccc3c2CCN(C)C3)c1C (stereo not drawn) | -46.36% | –
93 | O=C([C@H]1COC[C@H]2CN(C3CCCC3)C[C@H]21)N1CCOCC1 | 12.4% | –
94 | CN(Cc1ccccn1)C(=O)[C@]12COC[C@H]1CN(Cc1cnn(C)c1)C2 | 0.3% | –
95 | COc1ncccc1C(=O)NCCn1cnc(C)cc1=O | -7.16% | –
96 | CN(C)Cc1nnc(C2CCN(c3ncccc3Cl)CC2)n1C1CC1 | 84.18% | –
97 | CCN1C[C@@H]2[C@@H](OC)CCN(C(=O)c3cc(C)nn3CC)[C@@H]2C1 | 66.46% | –
98 | Cc1ccc(NC(=O)C2CSCN2C(=O)c2cccnc2)c(C)c1 (stereo not drawn) | -0.12% | –
99 | O=C(N[C@H]1CN(Cc2ccsc2)[C@@H]2CCCO[C@H]12)C1CC1 | -1.33% | –
100 | COCc1nc(C(=O)N2CCCC2c2c(C)nn(C)c2C)cs1 (stereo not drawn) | 5.1% | –
101 | CSCCC(NC(N)=O)C(=O)NCc1ccc(-n2cccn2)cc1 (stereo not drawn) | 50.42% | –
102 | Cc1ccc(OCC(O)COC2CCOCC2)c(Cl)c1 (stereo not drawn) | -2.35% | –
103 | COC(=O)c1sccc1S(=O)(=O)NCCC(O)c1ccco1 (stereo not drawn) | 4.89% | –
